# Results as given in PubChem BioAssay AID686978 (National Center for Advancing Translational Sciences (NCATS), 2013).
# About 64,000 (15%) of roughly 420,000 compounds were called active. Another 27% or so got no clear call; they are omitted. These entries were drawn from the full list. Unmarked numbers belong to inactive results. Calls come from the whole dose curve; as a rule, active = well fitted inhibition curve with a large enough effect; inconclusive = small, poorly fitted or top-dose-only effect; inactive = flat fitted curve, though single readings scatter.
# Assay: qHTS for Inhibitors of human tyrosyl-DNA phosphodiesterase 1 (TDP1): qHTS in cells in absence of CPT; note: nearly all actives have a fitted effect of over 55% in size
# Conditions: DT40 Tdp1-/- hTDP1 cells, no CPT, ATP luminescence, 48 h; activity change, negative = growth inhibition: at 46.2 µM (top of the series)
# Outline: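 Readout: luminescence from CellTiter-Glo after 30 min in the dark at RT. Cells: DT40 Tdp1-/- with stable hTDP1, 400/well. Exposure: compounds alone, ≥48 hr, 37 °C.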
# % is set by controls: 0 for no effect and ±100 for the full control effect; potency is the fitted concentration of half-maximal effect.
Structure (SMILES),"activity change, negative = growth inhibition [%]",Potency
Cc1cc(C(=O)COC(=O)CNC(=O)c2ccc(F)cc2)c(C)n1Cc1ccco1,-3.47,
O=C(COc1ccccc1F)NC1CC1,-12.3,
CC(C)N1C[C@@H](NCc2ccccc2O)C[C@H]1C(=O)N1CCN(c2cccc(C(F)(F)F)c2)CC1,,18.4 µM (active)
CC(=O)OCC1(O)CC23CCC4c5ccoc5CCC4(C)C2CCC1C3 (configuration not stated),,14.6 µM (active)
CC1CN(/C=C/C(=O)C(F)(F)F)CC(C)O1 (configuration not stated),-15.9,
CCOC(=O)Cc1csc(NC(=O)CSc2ccc(Br)cc2)n1,,16.4 µM (active)
Cc1nccn1-c1ccc(NC(=O)[C@H]2O[C@@H](n3cnc4c(N)ncnc43)[C@H](O)[C@@H]2O)cc1,1.47,
COCCCn1c(SCC(=O)NC2CCCC2)nnc1-c1ccccc1,-0.642,
Cc1nn(CC(=O)N2CCCCC2)c(=O)c2nn(-c3ccccc3)c(C)c12,40.7,
COc1cc(NC(=O)CN2CCN(S(=O)(=O)c3ccc(Br)cc3)CC2)cc(OC)c1,-12.3,
CCn1c(=O)cc(SCC(=O)NCc2ccc3c(c2)OCO3)c2ccccc21,-1.5,
O=C(Nc1ccc(-c2csc(Nc3cccc(C(F)(F)F)c3)n2)cc1)c1cccc(C(F)(F)F)c1,,6.51 µM (active)
Cc1ccc(CNC(=O)c2ccc(CS(=O)Cc3cccc(Cl)c3)o2)cc1 (configuration not stated),-6.34,
Cc1ccc(S(=O)(=O)Nc2ccccc2CNc2c(C)n(C)n(-c3ccccc3)c2=O)cc1,1.18,
COc1ccc(-c2noc(CSc3nnc(-c4ccccc4)n3-c3ccc(F)cc3)n2)c(OC)c1,,20.6 µM (active)
O=S1(=O)CSCS(=O)(=O)C1,-12.9,
C=CCn1c(SCC(=O)Nc2nc3ccccc3s2)nnc1-c1ccccc1O,-19.3,
CCOc1ccc(CCN2C(=S)N([C@@H](CC(C)C)CN3CCC[C@@H]3CN3C(=S)NC[C@@H]3Cc3ccc(O)cc3)C[C@@H]2CC(C)C)cc1,,23.1 µM (active)
COc1cc(OC)cc(C(=O)NCCc2csc3nc(-c4ccccc4F)nn23)c1,-21.9,
CCN(C(=O)CSc1nc(N)cc(=O)[nH]1)C1CCS(=O)(=O)C1 (configuration not stated),23,
COc1ccc(C(=O)N2CCC[C@@]3(CCN(C(=O)NC(C)C)C3)C2)cc1,-2.74,
Cc1ccccc1N1CCN(C2CCCN(C(=O)c3ocnc3C)C2)CC1 (configuration not stated),-25.4,

Structure (SMILES),"activity change, negative = growth inhibition [%]",Potency
CC(=O)N/C(=C/c1ccc(Cl)cc1)C(=O)NCCc1c[nH]c2ccccc12,-27.7,
COc1cc(/C=N/NC(=O)CNC(=O)c2ccncc2)ccc1OC(C)=O,5.66,
Cc1ccc(S(=O)(=O)NNC(=S)NC(C)(C)C)cc1,-10.7,
CCC(C)NC(=O)C1CCCN(C(=O)NC2CCCCC2)C1 (configuration not stated),0.165,
COc1ccc(NC(=O)COc2ccc(C(=O)OCC(=O)N(C)C3CCS(=O)(=O)C3)cc2OC)cc1 (configuration not stated),-29,
Cc1ccc(/C=N/NC(=O)CNC(=O)COc2ccccc2)o1,-24.7,
C=CCOC(=O)C1=C(C)NC(C)=C(C(=O)OCC=C)C1c1cccs1,,18.4 µM (active)
COc1ccccc1N1CCN(/N=C\C(Br)=C\c2ccccc2)CC1,,7.31 µM (active)
CCN(C(=O)COC(=O)c1cc(S(=O)(=O)N2CCc3ccccc32)ccc1OC)C1CCS(=O)(=O)C1 (configuration not stated),0.801,
Cc1cc(C(=O)CC#N)c(C)n1-c1c(C)n(C)n(-c2ccccc2)c1=O,8,
COc1cc(C(=O)Nc2nccs2)cc(OC)c1OC,-26.6,
CCS(=O)(=O)N1CCC(N2CCN(c3ccccc3)CC2)CC1,-2.72,
Cc1ccc(COc2ccc(/C=N/NC(=O)CN3CCCCC3)cc2)cc1,,inactive
CCc1cccc(CC)c1NC(=O)COc1ccccc1C(=O)c1cc(C#N)c(=O)n(C2CCCCC2)c1,,16.4 µM (active)
CN(c1nc2ccccc2n2c(-c3ccco3)nnc12)S(=O)(=O)c1ccccc1,-12.7,
CCOc1ccccc1Nc1ccc(C(=O)O)cc1[N+](=O)[O-],8.42,
COc1ccccc1NC(=O)N1CCCC1C(=O)NCc1cccs1 (configuration not stated),-10.8,
CC(C)=CCN1CCN(Cc2ccc(Oc3ncccn3)cc2)CC1CCO (configuration not stated),-1.59,
CCOc1ccc(S(=O)(=O)NCCC(=O)NCC(C)(C)N2CCOCC2)cc1,-6.6,
O=C(COc1cccc2c1CCNC2=O)NC1CCCCC1,11.4,
COc1ccc(NC(=O)c2cc(-c3cc(OC)c(OC)c(OC)c3)nc3ccccc23)c(OC)c1,,8.2 µM (active)
CC1(C)C=C2[C@H]3CC[C@@H]4[C@@]5(C)CCC(=O)C(C)(C)[C@@H]5CC[C@@]4(C)[C@]3(C)CC[C@@]2(C(=O)O)CC1,,8.2 µM (active)

Structure (SMILES),"activity change, negative = growth inhibition [%]",Potency
CC1(c2ccccc2)NC(=O)N(CC(=O)N2CC(=O)Nc3ccccc32)C1=O (configuration not stated),-10.4,
O=C(NCc1cc(F)cc(C(F)(F)F)c1)C1CCC(=O)N(C2CCCC2)C1 (configuration not stated),14,
COc1cccc(NC(=O)C2CCN(c3cc(C)nc4c(-c5ccc(Cl)cc5)c(C)nn34)CC2)c1,-9.69,
O=C(Nc1ccccc1)/C(=C\c1ccco1)NC(=O)c1ccco1,-14.5,
COc1cccc(N2C(=O)CC(N3CCN(S(=O)(=O)c4ccccc4)CC3)C2=O)c1 (configuration not stated),-3.21,
COc1cc2ccccc2cc1C(=O)Nc1cccc(-c2nc3ccccc3o2)c1,,20.6 µM (active)
COc1ccc(C(=O)OCC(=O)NCC2CCCCC2)cc1S(=O)(=O)N1CCCc2ccccc21,-23.6,
O=C(O)c1ccccc1C(=O)Nc1nc(-c2ccccc2)cs1,-0.805,
CC(CC(=O)Nc1ccc(F)cc1F)S(=O)(=O)c1ccc2c(c1)NC(=O)CO2 (configuration not stated),-1.12,
COc1ccc(CNC(=O)COC(=O)C(CCSC)N2C(=O)c3ccccc3C2=O)cc1 (configuration not stated),-24.9,
CCOC(=O)C1CCN(S(=O)(=O)c2cc(F)ccc2OC)CC1,-17.4,
C/C(CC(=O)Nc1cccc(C(F)(F)F)c1)=N\NC(=O)C(=O)NCC(C)C,4.51,
COc1cc(CNCc2cccs2)cc(Br)c1OC,-18.6,
Cc1ccc(NC(=O)CCN2C(=O)c3ccccc3C2=O)cc1C,3.57,
COC(=O)c1sccc1NC(=S)Nc1ccc(C)cc1,-12.6,
COc1cc(OC)c2c(c1)OC(=O)CC2c1cc(OC)c(OC)c(OC)c1 (configuration not stated),4.96,
O=C(Nc1ccc(F)cc1)C1CCCN(S(=O)(=O)c2ccc(-n3cnnn3)cc2)C1 (configuration not stated),3.32,
CC(C)Sc1nc(N)nc2c1ncn2C1OC(CO)C(O)C1O (configuration not stated),-19.1,
O=[N+]([O-])c1ccc(Sc2n[nH]c(-c3ccco3)n2)nc1,-13.6,
CC(=O)Nc1ccc(C(=O)Nc2cc(S(=O)(=O)N3CCOCC3)ccc2N2CCOCC2)cc1,-26.5,
CCOC(=O)c1ccc(-c2ccc(/C=C(\C#N)C(=O)Nc3ccc(OCC)cc3)o2)cc1,1.66,
CC(=O)c1ccc(S(=O)(=O)Nc2ccc(C(=O)NCC(c3ccccc3)N(C)C)cc2)cc1 (configuration not stated),-4.49,

Structure (SMILES),"activity change, negative = growth inhibition [%]",Potency
O=C(Nc1ccc2c(c1)CCC2)c1cccc(S(=O)(=O)Nc2ccccc2Cl)c1,-14.2,
COc1ccc(CN2CCNC(=O)C2CC(=O)N(C)Cc2ccccn2)cc1OC (configuration not stated),1.2,
COc1ccc(S(=O)(=O)Nc2ccc3oc(C)c(C(C)=O)c3c2)cc1,,5.17 µM (active)
CCCc1nc2ccccc2c(=O)n1/N=C/c1ccc(O)c(O)c1,,16.4 µM (active)
Cc1cc(C)cc(-c2nnc(SCC(=O)NC3CC3)o2)c1,-2.32,
CSCC[C@H](NC(=O)NC1CCCC1)C(=O)O,17.5,
Cc1ccc(-n2c3nc(=O)[nH]c(=O)c-3cc3c(Cl)cccc32)cc1,,0.731 µM (active)
CC(C)(C)c1ccc(C(=O)N2CCN(CCNC(=O)C(=O)Nc3ccc(F)cc3)CC2)cc1,,10.3 µM (active)
Nc1ccc(-n2nncc2-c2ccco2)cc1,-7.69,
C=CCc1ccccc1OCC(=O)N/N=C/c1ccccc1OCC,-40.8,
COC(=O)c1ccccc1NC(=O)CN(Cc1ccccc1)S(C)(=O)=O,-23.5,
CCC(C)N(C(=O)CSc1nnnn1-c1ccccc1OC)C1CCS(=O)(=O)C1 (configuration not stated),15.2,
O=C(O)c1cc2ccccc2c(=O)s1,-6.59,
CCc1c(C)nc(N)n2c(SCC(=O)NC3CCCCC3)nnc12,-6.99,
Cc1cccc(C(=O)NCCCN2CCCC2=O)c1,-23.4,
CC(C)(C)NC(=O)C(c1ccco1)N(Cc1ccc2c(c1)OCO2)C(=O)Cn1nnc2ccccc21 (configuration not stated),-25.3,
CCS(=O)(=O)N1CCCC(C(=O)NCc2ccc(C)cc2)C1 (configuration not stated),-1.29,
COC(=O)Cc1c(O)ccn(Cc2cccc(C(F)(F)F)c2)c1=O,-26,
COc1cc(NS(=O)(=O)c2ccc(N/C=C(\C=O)c3nc4cc(Cl)ccc4o3)cc2)nc(OC)n1,-5.39,
COc1ccc(NC(=O)c2cccc3c2C(=O)N(CC2CCCO2)C3)cc1OC (configuration not stated),,23.1 µM (active)
O=C(Nc1cc2ccccc2oc1=O)C1CCCCC1,3.65,
O=c1c(/C=N/O)coc2ccc(Cl)cc12,-19,

Structure (SMILES),"activity change, negative = growth inhibition [%]",Potency
COc1ccc(Cl)cc1NC(=O)COc1ccc2c(c1)OCO2,-1.31,
CCOC(=O)c1[nH]c2c(c1C)C(=O)CC(c1ccc(N(C)C)cc1)C2 (configuration not stated),,13 µM (active)
Cc1c(-c2ccccc2)cn2c1-c1ccc(C)n1CC2,,16.4 µM (active)
CCN(C(=O)C1CCCN(c2nc(-c3ccc(OC)cc3)no2)C1)c1ccc(OC)cc1 (configuration not stated),,20.6 µM (active)
COc1ccc(-c2n[nH]c(C)c2-c2ccccc2OC)c(O)c1,,20.6 µM (active)
C[C@H]1CN([C@@H](C)CO)C(=O)CCCn2nncc2CO[C@@H]1CN(C)S(=O)(=O)c1cccc(C#N)c1,3.79,
O=C1NC2(CCCCCC2)C(=O)N1CCS(=O)(=O)Oc1ccccc1,-21.8,
COc1ccc(C(=O)Nc2nonc2-c2ccc(OC)c(OC)c2)cc1Cl,,23.1 µM (active)
CCOC(=O)C1(CCOc2ccccc2)CCN(Cc2ccc(C#CCCO)cc2)CC1,,16.4 µM (active)
Cc1ccc(N2C(=O)SC(N(CC(=O)O)c3ccc(C)cc3)C2=O)cc1 (configuration not stated),-0.545,
Cn1c2c(c(=O)n(C)c1=O)CN(Cc1ccco1)CN2,4.5,
C=CC[C@@H](CC(=O)NCCO)C(=O)N[C@H](C)COC(=O)[C@@H](CC=C)CC(=O)OC(C)(C)C,-7.37,
COC(=O)C1C(=O)NCC1c1ccc(C)cc1 (configuration not stated),-5.08,
COc1ccc(CNC(=O)CCN2C(=O)c3ccccc3C2=O)cc1,19.1,
CCCc1cc(C(=O)Nc2ccc(Cl)cn2)cs1,-0.236,
COc1cc(OC)cc(-c2nc3nc(C)c(CCC(=O)Nc4ccccc4)c(C)n3n2)c1,,29.1 µM (active)
Cc1ccc(C(=O)COC(=O)CCCC(=O)NC2CCCCC2)cc1[N+](=O)[O-],-10.4,
O=[N+]([O-])c1ccc(N2CCN(c3ccc(F)cc3)CC2)cn1,-4.53,
CN1CCN(S(=O)(=O)c2cccc(C(=O)Nc3cccc(S(N)(=O)=O)c3)c2)CC1,-0.704,
